Experimental data published in PubChem BioAssay AID588852 (The Scripps Research Institute Molecular Screening Center, 2011).
About 4,600 (1.3%) of roughly 360,000 compounds were called active.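 Rule for the calls: active = percent inhibition above its own plate's cutoff, namely the mean of that plate's compound wells plus 3 SD; inactive = the rest.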 Many of the other results were omitted from the sample, so actives are more common in it than they were.

Molecular target: Muscarinic acetylcholine receptor M1 (Homo sapiens) (UniProt P11229)
Experiment: human M1 muscarinic receptor antagonists, primary screen, CHO-K1 cells, Fluo-8 calcium fluorescence, 1536-well (AID 588852);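 note: peak over basal fluorescence ratio during 140 s after agonist addition; 0% = ACh EC80 plus DMSO and 100% = DMSO alone without agonist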
Settings: CHO-K1 hM1, Fluo-8 calcium fluorescence, ACh EC80 antagonist; at 3 µM; hits give high values

Chain of Muscarinic acetylcholine receptor M1 (Homo sapiens) (P11229 whole entry, looked up): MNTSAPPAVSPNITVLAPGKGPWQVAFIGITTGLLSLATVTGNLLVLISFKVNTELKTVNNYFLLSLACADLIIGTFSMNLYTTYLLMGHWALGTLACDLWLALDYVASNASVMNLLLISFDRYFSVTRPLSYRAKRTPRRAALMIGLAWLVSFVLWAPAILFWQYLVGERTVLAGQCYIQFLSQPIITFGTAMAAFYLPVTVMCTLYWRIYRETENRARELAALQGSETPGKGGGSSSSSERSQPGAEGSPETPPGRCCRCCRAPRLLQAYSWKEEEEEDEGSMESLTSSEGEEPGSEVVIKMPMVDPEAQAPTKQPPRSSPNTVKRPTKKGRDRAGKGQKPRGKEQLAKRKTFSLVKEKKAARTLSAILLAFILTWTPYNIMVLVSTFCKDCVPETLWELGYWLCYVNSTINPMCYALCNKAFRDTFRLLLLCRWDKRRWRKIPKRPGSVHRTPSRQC

inhibition, inactive:
C[C@@H]1CN([C@H](C)CO)C(=O)CCCn2nncc2CO[C@@H]1CN(C)S(=O)(=O)c1cccc(C#N)c1 -0.77%
CC(C)c1nc2oc3c(N4CCN(C)CC4)ncnc3c2c2c1CCC2 -4.82%
O=C(NC1CCCCC1)C1CCC(CNS(=O)(=O)c2ccccc2)CC1 (stereo unspecified) 2.63%
CC1=C(C(=O)N2CCOCC2)CC(CC(=O)NCCCN(C)C)C(=O)N1Cc1ccc(C(C)(C)C)cc1 (stereo unspecified) -15.7%
O=S(=O)(Nc1ccc(Oc2ncccn2)c(Cl)c1)c1ccc(F)cc1 -16.8%
CCSc1nc2sc3c(c2c(=O)[nH]1)CC(C)(C)OC3 -5.74%
COc1ccc(C)cc1NC(=S)Nc1ccccc1SC -4.63%
CN(C)C(CNC(=O)c1cccc(S(=O)(=O)Nc2ccc(Br)cc2)c1)c1ccco1 (stereo unspecified) -0.14%
COc1ccccc1-n1c(SCC(=O)Nc2cccc(C(=O)O)c2)nnc1-c1ccccc1O -23.3%
O=C(O)C1C2C=CC(O2)C1C(=O)NCCc1cccc(Cl)c1 (stereo unspecified) -2.69%
CCc1nc2c(=O)[nH]cnc2o1 -5.65%
CCOC(=O)N1CCN(S(=O)(=O)c2ccc(C(=O)Nc3ccc(F)cc3F)cc2)CC1 5.69%
O=C1c2ccccc2C(c2nc3ccccc3[nH]2)N1c1ccccc1 (stereo unspecified) -32.7%
CC(=O)N1CCOc2ccc(S(=O)(=O)N3CCC(C(=O)Nc4ccccc4F)CC3)cc21 -13.2%
CN(C)/C=C(\C#N)C(=O)c1cccnc1Oc1ccc(F)cc1F -0.88%
COCc1cc(=O)[nH]c(-c2ccc(C(F)(F)F)cc2)n1 -16.9%
Cc1ccc2c(NC(=O)C3CC3)cccc2n1 -22.4%
O=C(C=CC(=O)Nc1ccc(F)cc1F)Nc1ccc(F)cc1F -4.83%
Cc1nc2c(OCC(=O)C(C)(C)C)cccn2c1N(C)Cc1cccs1 -8.77%
CN[C@H]1C[C@H]2c3cc(Oc4ccccc4C)ccc3CCN2C(=O)[C@H]1[C@H](C)O -8.68%
CC(=O)c1c(C)[nH]c(C(=O)COC(=O)c2cccs2)c1C 10.1%
COC(=O)CCCC1=CC2=C(c3ccccc3)C(=O)C(C)(OC(=O)C3CCCC3)C(=O)C2=CN1c1ccc(OC)cc1 (stereo unspecified) 4.39%
CCN(C(=O)COC(=O)c1c(C)nn(-c2ccccc2)c1Cl)c1c(N)n(Cc2ccccc2)c(=O)[nH]c1=O -4.94%
Cc1ccc(Cl)c(OCC(=O)NN2CCN(C)CC2)c1 -16.2%
COc1cc(CCN=Cc2ccccc2O)c([N+](=O)[O-])cc1OC 1.04%
Cc1nn(-c2ccccc2)c2sc(C(=O)N(Cc3ccco3)C(C)C(=O)NC(C)(C)C)cc12 (stereo unspecified) -7.09%
C=C(C)c1cccc(C(C)(C)NC(=O)NC2CCCC2)c1 -0.33%
C=CCn1c(=O)c2ccccc2n2c(SCC(=O)N3CCCc4ccccc43)nnc12 10.1%
Cc1cc(Br)cn2c(Cc3cccc(F)c3)c(-c3cccc(Br)c3)nc12 -3.87%
COC(=O)c1ccccc1Sc1c(/C=N/OCc2ccc(Cl)cc2)c(C(F)(F)F)nn1C 6.15%
CN(C)C1=NC[C@H](Cc2ccccc2)N1CCc1ccc(F)cc1 9.98%
CC(=O)c1cccc(NC(=S)N2CCN(S(C)(=O)=O)CC2)c1 -7.9%
O=[N+]([O-])c1ccc(CN2CC(N3CC=CC3)CS2(=O)=O)cc1 (stereo unspecified) 7.78%
CN1OC[C@@H]2CN(C(=O)c3cccc4ccccc34)[C@H](c3ccc(N4CCCCC4)cc3)C[C@@H]21 19.7%
CCOC(=O)c1cc(-c2nnc(-c3cc(OC)c(OC)c(OC)c3)o2)c(C)nc1C -32.2%
COc1ccc(CN(C)C(=O)Cc2ccsc2)c(OC)c1OC -4.83%
CC(C)C[C@H]1CN([C@@H](Cc2ccccc2)CN2CCC[C@@H]2CN2C(=O)C(=O)NC[C@@H]2Cc2ccc(O)cc2)C(=O)C(=O)N1CCc1ccccc1 6.28%
CCCCNC(=O)CSc1nc2ccc(NC(=O)CSc3nnc(N)s3)cc2s1 -9.73%
CN(C)CCOC1c2ccccc2-c2ccccc21 12.7%
Cc1cc2c(cc1C)N(C(=O)CN1C(=O)c3ccccc3C1=O)C(C)(C)c1ssc(=S)c1-2 9.39%
Cc1cc(Nc2cc(N3CCN(C)CC3)nc(Sc3ccc(NC(=O)C4CC4)cc3)n2)n[nH]1 -2.83%
CC(C)c1ccc(NC(=O)Cn2ncc3ccccc32)cc1 -20.8%
CC(=O)NC(c1cccs1)c1cc(Br)c2cccnc2c1O (stereo unspecified) -13.2%
O=C(CCN1CCN(c2ccccc2)CC1)NNC(=S)Nc1ccccc1 17.2%
CCN(CC(=O)Nc1c(F)cccc1F)C(=O)Cc1cccs1 -16.3%
CCC(=O)Nc1cc(C(F)(F)F)ccc1N1CCCC1 3.67%
C=CCN(c1ccc(Cl)cc1)S(=O)(=O)c1cccc(C(=O)OCC(=O)N(C)C)c1 -8.38%
COCCCNCCOCCOc1ccc(Cl)cc1Br -3.69%
O=C(NCCCn1ccnc1)C1CCCN(S(=O)(=O)c2cc(Cl)ccc2Cl)C1 (stereo unspecified) 5.3%
COc1ccc(-c2csc3ncnc(N4CCN(S(=O)(=O)c5ccccc5C#N)CC4)c23)cc1 -2.61%
CC1CC(C)CN(CC(=O)N2c3ccccc3CCc3ccccc32)C1 (stereo unspecified) 4.81%
COc1cc(CN2CCN(Cc3ccc(C)cc3)CC2)c([N+](=O)[O-])cc1OC -6.59%
O=C1C2C3C=CC(C3)C2C(=O)N1c1ncc([N+](=O)[O-])s1 (stereo unspecified) -4.85%
CCCCN1CC(N2CCN(Cc3cccc(C)c3)CC2)CS1(=O)=O (stereo unspecified) 8.04%
O=C(c1ccco1)N1CCN(CCOc2ccccc2)CC1 -9.86%

inhibition, active:
O=C(CC1CCCCC1)Nc1c2c(nn1-c1ccc(F)cc1)CS(=O)(=O)C2 104%
Cc1ccc(C)c(N2CCN(C(=O)CCCCCn3c(=S)[nH]c4ccc(N5CCOCC5)cc4c3=O)CC2)c1 39.5%
Cc1ccc(C)c(S(=O)(=O)N2CCN(c3ncnc4sccc34)CC2)c1 34.7%
O=C(NCc1ccccc1CN1CCCC1)C1CCN(S(=O)(=O)c2ccc(Cl)cc2)CC1 35.7%
c1ccc(-c2ccccc2OCCN2CCCCC2)cc1 33.7%
COc1ccc(C[C@H]2CN3C(=NC[C@H]3C)N2CCNC(=O)CCC2CCCCC2)cc1 38.6%
CCNCCC(=O)N1c2ccccc2Sc2ccc(NC(=O)OCC)cc21 56%
Oc1ccccc1N1CCN(c2ncnc3sc(-c4ccccc4)cc23)CC1 25.7%
COc1cc(/C=C2/SC(=S)N(Cc3ccccc3)C2=O)cc(OC)c1O 30.7%
Cc1ccc(S(=O)(=O)N2CCN(c3ncnc4ccccc34)CC2)cc1 35.8%
COc1cccc(-n2cc3c(c2-c2ccccc2)c(=O)n(C)c(=O)n3C)c1 36.7%
